From PubChem BioAssay (NCATS) come the findings set out here.

Test [1] is described as follows: qHTS of pediatric cancer cell lines to identify multiple opportunities for drug repurposing: Primary screen for DAOY cells (AID 1347090). Note: nearly all actives have a fitted effect of over 55% in size. Note: potency is the fitted concentration of half-maximal effect. In a few lines: (§1)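 Eight- or eleven-point concentration series, 48 h treatment at 37 degrees C in growth media; readout CellTiter-Glo luminescence. Potency and efficacy were taken from the concentration-response curves.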
The nature of test [2]: qHTS of pediatric cancer cell lines to identify multiple opportunities for drug repurposing: Primary screen for U-2 OS cells (AID 1347096). Note: nearly all actives have a fitted effect of over 50% in size. Summed up:
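Cells (500-1,000/well) in growth media were settled 5 h at 37 degrees C, then given compounds for 48 h. Viability was read as CellTiter-Glo luminescence. Primary runs used MIPE at 11 points (0.78 nM-46 µM) and NPC at 8 points (0.59 nM-46 µM); follow-ups used 11 points.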
(In qHTS, concentration-response curves come from the screen itself.)

The nature of test [3]: qHTS of pediatric cancer cell lines to identify multiple opportunities for drug repurposing: Primary screen for SK-N-SH cells (AID 1347098). Note: nearly all actives have a fitted effect of over 65% in size. Note: potency is the fitted concentration of half-maximal effect. In a few lines:
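Cells (500-1,000/well) rested 5 h, then received compounds for 48 h; metabolically active cells were measured by CellTiter-Glo luminescence. Final concentrations spanned up to 46 µM (MIPE, 11-point) or 0.59 nM-46 µM (NPC, 8-point) in primary screens, 11-point in follow-ups.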

The nature of test [4]: qHTS of pediatric cancer cell lines to identify multiple opportunities for drug repurposing: Primary screen for SJ-GBM2 cells (AID 1347091). Note: potency is the fitted concentration of half-maximal effect. In a few lines:
as §1

The nature of test [5]: qHTS of pediatric cancer cell lines to identify multiple opportunities for drug repurposing: Primary screen for A673 cells (AID 1347092). Note: nearly all actives have a fitted effect of over 45% in size. Note: potency is the fitted concentration of half-maximal effect. In a few lines:
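Cell viability of A673 measured by CellTiter-Glo ATP luminescence after 48 hours compound exposure. Dilution series spanned 0.78 nM to 46 µM (MIPE, 11-point) or 0.59 nM to 46 µM (NPC, 8-point); bortezomib 2.3 uM positive control.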

The nature of test [6]: qHTS of pediatric cancer cell lines to identify multiple opportunities for drug repurposing: Primary screen for SK-N-MC cells (AID 1347093). Note: potency is the fitted concentration of half-maximal effect. In a few lines:
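Metabolically active cells were quantified by ATP-dependent luminescence (CellTiter-Glo, 15 min at room temperature) following 48 h treatment. Cells had been plated at 500-1,000 per well and settled for 5 h beforehand.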

A short description of test [7]: qHTS of pediatric cancer cell lines to identify multiple opportunities for drug repurposing: Primary screen for BT-37 cells (AID 1347094). Note: series mostly up to about 57 µM. Summed up: (§2)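 Luminescence from CellTiter-Glo served as readout of metabolically active cells after 48 h compound exposure. Titrations: MIPE 11-point, from 0.78 nM; NPC 8-point, from 0.59 nM (final). Concentration-response curves came straight from the primary screen.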

Test [8] is described as follows: qHTS of pediatric cancer cell lines to identify multiple opportunities for drug repurposing: Primary screen for NB-EBc1 cells (AID 1347095). Note: potency is the fitted concentration of half-maximal effect. In a few lines:
as §2

Test [9] in a line: qHTS of pediatric cancer cell lines to identify multiple opportunities for drug repurposing: Primary screen for Saos-2 cells (AID 1347097). Note: nearly all actives have a fitted effect of over 40% in size. Note: potency is the fitted concentration of half-maximal effect. In a few lines:
as §2

Test [10] can be described thus: qHTS of pediatric cancer cell lines to identify multiple opportunities for drug repurposing: Primary screen for NB1643 cells (AID 1347099). Note: nearly all actives have a fitted effect of over 50% in size. Note: potency is the fitted concentration of half-maximal effect. In a few lines:
as §2

Several values for one entry are separate records, joined by “and”; a condition that tells them apart may be missing. Identical values can stand only once. Inconclusive results are not listed. Activity calls are given as the source filed them. Calls come from the whole dose curve; as a rule, active = well fitted curve in the direction sought with a large enough effect; inconclusive = small, poorly fitted or top-dose-only effect, or another doubt; inactive = no such curve, though single readings can be large; an effect the other way counts as inactive or inconclusive.

In the case of `Clc1ccccc1C(c1ccccc1)(c1ccccc1)n1ccnc1`, the Potency entry in test [1], in [2] and in test [3] was “inactive” throughout.

As to `Cc1ccccc1N1C(=O)c2cc(S(N)(=O)=O)c(Cl)cc2NC1C` (stereo not given), the Potency entry in [4], in test [5], in test [6], in test [7], in test [2] and in test [3] was “inactive” in each case.

For `CC(COc1ccccc1)N(CCCl)Cc1ccccc1` (stereo not given), the Potency entry in test [1], in test [4], in test [2] and in test [3] was “inactive” throughout.

Consider `CN(C)C(=N)N=C(N)N`, for which the Potency result in test [4], in test [5], in test [6], in [7], in [8] and in test [2] was “inactive” in each case. Further, the Potency result in test [9] and in test [3] was “inactive” in each case.

Take `C[C@H]1c2cccc(O)c2C(O)=C2C(=O)[C@]3(O)C(O)=C(C(N)=O)C(=O)[C@@H](N(C)C)[C@@H]3[C@@H](O)[C@@H]21`: the Potency entry in test [1], in test [4], in test [2], in test [9], in [3] and in test [10] was “inactive” each time.

In the case of `COc1nc(C)nc(Cl)c1NC1=NCCN1`, the Potency entry in test [4], in test [5], in test [7], in test [8], in [2] and in test [3] was “inactive” in each case.

`Cn1cnc2c1c(=O)[nH]c(=O)n2C`: the Potency result in test [1] and in test [10] was “inactive” each time.

With `C[C@@H]1CC(=O)NN=C1c1ccc(NN=C(C#N)C#N)cc1`, the Potency in test [1] was 26.6 µM (active); in test [5], 23.5 µM (active); in test [10], 26.4 µM (active). Besides, the Potency result in [7] and in test [2] was “inactive” throughout.

For the molecule `NS(=O)(=O)c1cc2c(cc1Cl)NCNS2(=O)=O`, the Potency result in test [4], in [5], in [7], in test [8], in [2] and in [9] was “inactive” throughout. The Potency result in [3] was “inactive”.

Regarding `CC1(CN2CCC(n3c(=O)[nH]c4ccccc43)CC2)OCc2ccccc2-n2cccc21` (stereo not given), the Potency entry in test [1], in [4], in test [7], in test [2] and in test [9] was “inactive” in each case. The Potency was 33.2 µM (active) in test [6] and 24.4 µM (active) in test [3].

Turning to `NC(=O)OCC(COC(N)=O)c1ccccc1`, the Potency entry in test [4], in [5], in test [7], in [8], in test [2] and in [3] was “inactive” throughout.

Take `CCN1CCCC1CNC(=O)c1cc(S(=O)(=O)CC)c(N)cc1OC` (stereo not given): the Potency entry in test [4], in test [5], in [6], in [7], in test [8] and in test [2] was “inactive” each time. Moreover, the Potency entry in test [3] and in [10] was “inactive” throughout.

As for `O=C1Cc2cc(CCN3CCN(c4nsc5ccccc45)CC3)c(Cl)cc2N1`, the Potency result in test [1], in test [4], in [6], in test [8] and in [2] was “inactive” throughout.

With `Cc1cn([C@H]2C=C[C@@H](CO)O2)c(=O)[nH]c1=O`, the Potency entry in test [4], in [5], in test [7], in test [8], in [2] and in test [9] was “inactive” in each case.

Take `CN(C)c1nc(N(C)C)nc(N(C)C)n1`: the Potency result in test [4], in test [5], in test [7], in test [8] and in [2] was “inactive” throughout.

For the molecule `CC(CCc1ccc(O)cc1)NCCc1ccc(O)c(O)c1` (stereo not given), the Potency result in test [1], in test [4], in test [7] and in test [2] was “inactive” throughout. Also, the Potency in test [9] is 18.7 µM (active) and 21.1 µM (active).

As for `CS(=O)(=O)Nc1ccc([N+](=O)[O-])cc1Oc1ccccc1`, the Potency entry in test [4], in [5], in test [7], in test [2] and in test [3] was “inactive” each time. Further, the Potency in test [6] is 23.5 µM (active).

Turning to `O=C(C1CCCCC1)N1CC(=O)N2CCc3ccccc3C2C1` (stereo not given), the Potency result in [4], in test [5], in test [6], in test [7], in test [2] and in test [9] was “inactive” each time. Moreover, the Potency result in [3] and in test [10] was “inactive” throughout.

`CN(C)CCC=C1c2ccccc2C=Cc2ccccc21`: the Potency entry in test [1], in [7], in test [2] and in [10] was “inactive” throughout.

For `CC(C(=O)O)c1cccc(C(=O)c2ccccc2)c1` (stereo not given), the Potency result in test [1], in [4], in test [7], in [2] and in test [3] was “inactive” throughout.

Take `O=C(c1ccc(OCCN2CCCCC2)cc1)c1c(-c2ccc(O)cc2)sc2cc(O)ccc12`: the Potency in test [4] was 9.44 µM (active) and 18.7 µM (active); in [5], 10.6 µM (active) and 18.7 µM (active); in test [6] it was 18.8 µM (active); in [8], 20.9 µM (active); in [3] it was 13.7 µM (active). The Potency entry in test [2] is “inactive”.

For `NCCS(=O)(=O)O`, the Potency result in test [4], in test [5], in [6], in test [7], in test [2] and in test [9] was “inactive” in each case. The Potency entry in [3] is “inactive”.

In the case of `CCOC(=O)Nc1ccc(NCc2ccc(F)cc2)nc1N`, the Potency entry in test [1], in [4], in test [7], in test [2], in test [9] and in test [3] was “inactive” throughout. Besides, in [10], the Potency entry was “inactive”.

In the case of `CC1COc2c(N3CCN(C)CC3)c(F)cc3c(=O)c(C(=O)O)cn1c23` (stereo not given), the Potency result in test [1], in test [4], in [7], in test [8], in [2] and in [9] was “inactive” throughout.

On to `CCOC(=O)C(C)(C)Oc1ccc(Cl)cc1`, for which the Potency result in [4], in test [5], in test [6], in [7], in test [2] and in test [9] was “inactive” throughout. Further, the Potency result in test [3] is “inactive”.
